AHR act: human AHR activation. AHR-responsive luciferase reporter cells, luminescence. activation, % at 5 µM. 2.5% of 320,000 active. AID 2796; in the data active means activation above about 47%
VLA-4 inh: inhibition in a human VLA-4 binding assay; P13612; VLA-4 expressing cells, ligand binding flow cytometry; inhibition, % (about 7 µM as worked out from the volumes in the protocol); 0.2% of 330,000 active; in the data active means inhibition above about 50%
Efflux pump inh: antifungal efflux pump inhibition, Nile Red retention. S. cerevisiae Candida pump triplex. 0.44% of 330,000 active. inhibition, % at 10 µM;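 active means plate passing quality check with inhibition over a set limit, or well fluorescence over plate mean plus 4 SD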;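 further: Nile Red retained in pooled yeast measured as flow cytometry median fluorescence; higher means more Nile Red kept so more efflux inhibition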
Bfl-1 A1 inh: inhibitors of the anti-apoptotic protein A1, read as caspase activation; MEF A1-2A-BIM cells, Caspase-Glo 3/7 luminescence, 3 h; percent of clofoctol response, vehicle zero; AID 2462; caspase activation, % (concentration not given with the values); 0.066% of 330,000 active;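 active means over half of replicate activation scores above 10%, or exactly half above 10 with the replicate mean above 10; inconclusive means replicate mean below 10 yet half the replicates above 10; inactive means over half of replicates below 10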
ALR H2O2 inh: blocks human ALR sulfhydryl oxidase activity | inhibition, % (test concentration not listed) | P55789 | 3.8% of 290,000 active | purified ALR, DTT oxidation, H2O2 HRP-luminol luminescence;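 active means mean replicate inhibition above about 79%, with every replicate also reaching it, limit read from the data; inconclusive means only one of the two criteria met; inactive means mean below limit and not every replicate reaching it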
Target sequence (P55789 whole entry, looked up): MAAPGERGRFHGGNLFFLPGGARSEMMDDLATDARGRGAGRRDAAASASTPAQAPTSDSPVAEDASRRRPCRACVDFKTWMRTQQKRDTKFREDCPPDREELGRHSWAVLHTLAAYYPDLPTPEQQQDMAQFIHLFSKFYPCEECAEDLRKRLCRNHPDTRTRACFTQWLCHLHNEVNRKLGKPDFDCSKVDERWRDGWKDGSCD
Mot1-301 SUMO: SUMOylation pathway inhibition by Mot1-301 growth rescue. S. cerevisiae Mot1-301 growth rescue, ATP luminescence, 38.5C; percent above DMSO median, 100 means doubled. 1% of 320,000 active. growth rescue, % at 18.8 µM;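 active means every valid replicate shows activation above 250% relative to neutral control wells; inactive means the rest, any valid replicate at or below 250%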
Hits are given with their value; n = inactive; u = inconclusive; x = no result shown. Hits are enriched below; roughly 7.2% of the tested compounds scored in any of these assays.

SMILES | AHR act | VLA-4 inh | Efflux pump inh | Bfl-1 A1 inh | ALR H2O2 inh | Mot1-301 SUMO
C=CCn1c(C)cc(C(=O)COC(=O)c2n[nH]c(=O)c3ccccc23)c1C | n | n | n | n | n | n
Cc1cc(C2C(C#N)=C(N)SC(N)=C2C#N)c(C)s1 | n | n | n | n | 99 | n
COc1ccc(-c2cc(C(=O)Nc3ccc(C(N)=O)cc3)c3ccccc3n2)cc1OC | 52.1 | n | n | n | n | n
COc1ccc(N(CC(=O)N/N=C/c2cccs2)S(=O)(=O)c2ccccc2)cc1 | 64 | n | n | n | x | n
CCC(=O)Nc1ccc(C(=O)NNC(=O)c2cccc(C)c2)cc1 | n | n | n | n | n | n
Cc1ccc(-c2cc(C(F)F)n3ncc(C(=O)N4CCCCC4c4cccnc4)c3n2)cc1 (stereo not given) | n | n | n | n | n | 548
O=C(Nc1ccccc1N1CCOCC1)c1ccc(Cl)nc1 | 60 | n | n | n | x | x
CC(=O)Nc1ccc(SC[C@H](C)CN2CC[C@H](O)CCC2=O)cc1 | n | n | n | n | 98.4 | n
Nn1c(SCC(=O)Nc2ccc3c(c2)OCCO3)nncc1=O | n | n | n | n | 89.5 | n
C=CCNC(=S)N/N=C/c1ccc(-c2ccc(OC)cc2)o1 | 64.5 | n | n | n | n | n
CN(C)/C=C/C(=O)c1cc(N2CCOCC2)ccc1[N+](=O)[O-] | n | n | n | n | n | n
COC(=O)C(N)Cc1ccc(Cl)cc1 (stereo not given) | n | n | n | n | n | n
c1csc(-c2nn3c(C4COc5ccccc5O4)nnc3s2)c1 (stereo not given) | 62 | n | n | n | n | n
CCOC(=O)CC1(NC(=O)C2CCC(=O)N(CCc3ccccc3)C2)CCCCC1 (stereo not given) | n | n | n | n | n | n
Oc1c(Cl)cc(Cl)cc1Sc1cc(Cl)cc(Cl)c1O | n | n | n | n | n | 282
CCn1nnnc1SCC(=O)Nc1cc(OC)cc(OC)c1 | n | n | n | n | n | n
CC1(C)C/C(=N\NC(=S)Nc2ccccc2F)c2cc(O)ccc2O1 | 60 | n | n | n | n | n
COc1ccc(/C=N/NC(=O)CNC(=O)c2ccncc2)cc1OC | n | n | n | n | n | n
Cc1cc(C)n(-c2ccc(S(=O)(=O)N3CCCC3)cc2[N+](=O)[O-])n1 | n | n | n | n | n | x
Cc1nnc(SCc2cnc(-c3ccc(C(C)C)cc3)s2)n1C | n | n | n | n | 98 | n
COc1ccc(NC(=O)CC(C)n2ccnc2)cc1 (stereo not given) | n | n | n | n | n | n
O=C(NCCc1csc(-c2cccnc2)n1)c1cccc2ccccc12 | 57 | n | n | n | n | n
O=C(Nc1ccc(Br)c(Cl)c1)c1ccco1 | 74.9 | n | n | n | n | n
O=C(COC(=O)c1ccc(Cl)nc1)NCCNC(=O)COC(=O)c1ccc(Cl)nc1 | n | n | n | n | n | n
O=C(NC1CCCCC1)C(c1ccccc1F)N(Cc1ccco1)C(=O)c1ccccn1 (stereo not given) | n | n | n | n | n | 309.6
SMILES | AHR act | VLA-4 inh | Efflux pump inh | Bfl-1 A1 inh | ALR H2O2 inh | Mot1-301 SUMO
COc1ccccc1C(=O)N1CCN(Cc2cccnc2)CC1 | n | n | n | n | n | n
Oc1[nH]c2ccccc2c1C1=NCCCC1 | n | n | n | n | 98.2 | n
O=[N+]([O-])c1cc(C=Nc2ccc3ccccc3c2)ccc1Br | 68 | n | n | n | n | n
COc1ccc(/C=C\C(=O)c2c(O)ccc3c(C)cc(=O)oc23)cc1 | n | n | n | n | 97 | n
Cc1cccc(Nc2nc3c(s2)CCCC3)c1 | n | n | n | n | 96 | n
N#C/C(=C\c1ccc(N2CCOCC2)o1)C(=O)NCCc1ccccc1 | n | n | n | n | 89 | n
CCN(CCNCC(O)COc1ccccc1C(C)C)c1cccc(C)c1 (stereo not given) | n | n | n | n | 99 | n
CCOC(=O)CC(NC(C)=O)c1ccc([N+](=O)[O-])cc1 (stereo not given) | n | n | n | n | x | n
CCOC(=O)C1CCCN(C(=O)c2cc(-c3ccncc3)nc3ccccc23)C1 (stereo not given) | n | n | n | n | n | n
CC(C)CC(=O)NC(=S)Nc1nc(-c2ccccc2)cs1 | 67 | n | n | n | n | n
Cc1oc(-c2cccc(Cl)c2)nc1CN1CCC(C(=O)NC2CC2)CC1 | n | n | n | n | n | n
CCC1CCCCN1S(=O)(=O)c1ccc(NC(=O)c2nc(S(C)(=O)=O)ncc2Cl)cc1 (stereo not given) | n | n | n | 11 | 77 | n
COc1ccc(C(=O)Nc2ccc3[nH]ncc3c2)cc1OC | 48 | n | n | n | n | n
Cc1csc(=Nc2cccnc2)n1CC1CCCCC1 | n | n | n | n | 98.6 | n
CS(=O)(=O)c1ccc(Cl)c(NC(=O)CCN2C(=O)C3CC=CCC3C2=O)c1 (stereo not given) | n | n | n | n | n | n
COc1ccccc1NC(=O)c1ccc(NC(=O)CN2CCCCC2)cc1 | n | n | n | n | n | n
COc1ccc(-n2c(SCC(=O)NNC(=O)c3ccccc3C)nnc2-c2ccncc2)cc1 | n | n | n | n | n | n
CSc1nnc(-c2cc(C)on2)n1-c1ccccc1 | n | n | n | n | n | n
CCCCCN(C(=O)CCC(=O)OC(C)C(=O)Nc1cccc(C#N)c1)c1c(N)n(CCCC)c(=O)[nH]c1=O (stereo not given) | n | n | n | n | n | 303
Cc1cc(Nc2n[nH]c(N)c2C#N)ccc1F | n | n | n | n | 95 | n
COc1cccc(C2c3[nH]c4ccccc4c3C[C@H]3C(=O)N(c4ccccc4C(=O)N4CCC[C@H]4C(=O)O)C(=O)N23)c1 (stereo not given in full) | n | n | n | n | 98 | n
N#CC1=C(N)Oc2cc(N)ccc2C1c1cc(Br)cs1 (stereo not given) | x | n | n | n | n | n
CCOCc1c(C(=O)OCC(=O)Nc2ccc(C)c(S(=O)(=O)N(C)C)c2)oc2ccccc12 | n | n | n | n | n | n
Brc1cccc(-c2nnc(SCc3ccon3)n2-c2ccccc2)c1 | n | n | n | n | n | n
CCc1cc(C(=O)NNC(=O)CCN2CCN(c3ccccc3)CC2)sc1C | n | n | n | n | n | n
SMILES | AHR act | VLA-4 inh | Efflux pump inh | Bfl-1 A1 inh | ALR H2O2 inh | Mot1-301 SUMO
S=C1Cc2ccccc2C(c2ccc(Cl)cc2)N1 (stereo not given) | n | n | n | n | n | n
C#CCCOC(=O)Nc1ccccc1 | n | n | n | n | n | n
Cc1cc(C)cc(NC(=O)CSc2nc(=O)n(CCCN3CCOCC3)c3c2CCCC3)c1 | n | n | n | n | 95.8 | n
O=C(Nc1ccc2ccccc2c1)c1ccccc1F | n | n | n | n | n | n
CCOC(=O)c1sc(-c2ccccc2)cc1N | n | n | n | n | n | n
CC(Oc1ccc(Br)cc1)C(=O)NCC1(N2CCCCC2)CCCCC1 (stereo not given) | n | n | n | n | x | n

High-throughput results as filed in PubChem.
